Reference: the supplement of paper PMC6763611

test system: Plasmodium falciparum NF54; test: growth inhibition relative to untreated control; higher = more inhibition; details: 1 µM; MM + chorismate end-products (CM screening medium); 72 h
How it was run: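 Ring-stage P. falciparum NF54 parasites at 1% hematocrit and 1% parasitemia were dispensed at 100 μL/well into dark 96-well half-area plates and given a single dose of test compound at 5 μM or 1 μM for 72 h at 37 °C. Incubation took place in minimal RPMI, either alone or supplemented with the chorismate end-products folate (2.2 μM), pABA (7.3 μM), pHBA (7.3 μM), tyrosine (111 μM), phenylalanine (90 μM) and tryptophan. Growth inhibition was determined with SYBR Green relative to untreated wells, using uninfected erythrocytes for background.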

| Compound | growth inhibition [%] |
| --- | --- |
| Cc1cc2nc(NC(=O)C(C)(C)C)nc(Cl)c2n1Cc1ccc(Cl)cc1 | 35.7 |
| CCc1cc(=O)n(C)c(SC(C)C(=O)Nc2ccc(F)cc2)n1 (stereo not drawn) | < 0 |
| COc1cccc(-c2cc3c(Nc4cccnc4)nccc3[nH]2)c1 | 91 |
| CO[C@H]1/C=C\O[C@@]2(C)Oc3c(C)c(O)c4c(O)c(/c(=C/NN5CCN(C)CC5)c(O)c4c3C2=O)=N\C(=O)/C(C)=C\C=C/[C@H](C)[C@H](O)[C@@H](C)[C@@H](O)[C@@H](C)[C@H](OC(C)=O)[C@@H]1C | 35.5 |
| CN1CCCN(C(c2ccccc2)c2ccc(Cl)cc2)CC1 (stereo not drawn) | < 0 |
| CNCCC(Oc1ccc(C(F)(F)F)cc1)c1ccccc1 (stereo not drawn) | 10.2 |
| O=C(C1CCCCC1)N1CC(=O)N2CCc3ccccc3C2C1 (stereo not drawn) | < 0 |
| C[C@H](C(N)=O)N1CCCC[C@@H]1c1ccc(OCc2cccc(F)c2)cc1 | 45.1 |
| NCC(c1cccs1)S(=O)(=O)c1ccccc1 (stereo not drawn) | 36.2 |
| Cc1nn(C(=O)Nc2cccc(C(F)(F)F)c2)c(C)c1Sc1ncccn1 | 0.416 |
| Cc1ccccc1C(=O)N1N=C(Nc2ccccc2)SC1(C)C | 49.8 |
| Cc1cc(NC(=O)c2ccc(Oc3ccc(Cl)cc3O)o2)no1 | 8.1 |
| c1ccc2c(c1)CN(CC1CC1)CC1(CCN(Cc3c[nH]c4cnccc34)CC1)O2 | 99 |
| O=C(Nc1nnc(-c2ccc(Cl)s2)o1)c1ccc(Cl)s1 | 34.8 |
| COc1ccc(Cn2cnc3c(-c4ccco4)nc(Cl)nc32)cc1 | < 0 |
| CCOC(=O)c1c(NC(=O)c2c(F)c(F)c(F)c(F)c2F)sc(C(N)=O)c1C | 28.3 |
| Oc1c(I)cc(I)c2cccnc12 | 39.4 |
| CN1CCC(c2cc(-c3ccncc3)c(-c3ccc(F)cc3)[nH]2)CC1 | 72.9 |
| N=C(N)Nc1ccc(-c2ccc(-c3ccc(N=C(N)N)c(Cl)c3)o2)cc1Cl | 73.6 |

| Compound | growth inhibition [%] |
| --- | --- |
| Cc1cc(NCCc2ccccc2)nc(NC(=N)Nc2ccc(Cl)cc2)n1 | 97.8 |
| O=C(Nc1cnc2ccccc2c1)c1cccc(-n2cnnn2)c1 | 94.1 |
| CC(C)NCC(=O)Nc1cccc(C(=O)Nc2cccc(C(F)(F)F)c2)c1 | 72.4 |
| Cc1ccc(S(=O)(=O)N2CCN(C(=O)c3cc(-c4ccccc4)n[nH]3)CC2)cc1 | 94.2 |
| COc1cccn2c(C(=O)N3CCCCC3)c(C(F)(F)F)nc12 | 12.4 |
| CC(C)(C)n1nc(Cc2ccc(F)c(Cl)c2)c2c(N)ncnc21 | 5.37 |
| Nc1ncnc2c1ncn2C[C@@H](O)[C@@H](O)C(=O)O | 44.8 |
| Cc1nnc(NC(=O)c2cn(-c3ccccc3)nc2-c2ccccc2C)o1 | 89.2 |
| Cc1cc(C)n2nc(C(=O)Nc3cc(C(F)(F)F)ccc3N3CCOCC3)nc2n1 | 82.6 |
| Cc1cc(C)cc(COc2ccc3c(C)c(CCC(=O)O)c(=O)oc3c2C)c1 | 22.5 |
| O=C(Nc1nc(-c2ccccn2)cs1)c1cncn1-c1ccccc1 | 25.9 |
| O=C(Nc1ccc(N2CCNCC2)nc1)c1oc(-c2ccccc2)nc1C(F)(F)F | 91.7 |
| O=C(NCCc1c[nH]c2ccccc12)c1cc2ccccc2oc1=O | 20.7 |
| COc1ccccc1CNC(=O)c1cc(C2CC2)nc2c1cnn2C(C)C | 82.9 |
| Cc1ccc(NC(=O)c2cc(S(=O)(=O)NC(C)(C)C)ccc2C)nc1 | 70.6 |
| CCCc1ccc(S(=O)(=O)Nc2ccc(CN3CCN(CC4CC4)CC3)cc2)cc1 | 7.84 |
| NC(=O)c1cc(-c2ccsc2)ccc1OCCOc1ccccc1 | 18.1 |
| COc1ccc(OC)c(NCc2ccc3nc(N)nc(N)c3c2Cl)c1 | 99.9 |
| FC(F)(F)c1cccc(-c2nc3c(NCc4ccncc4)nccc3[nH]2)c1 | 99.9 |
